Assay results: PubChem BioAssay
The source made the active and inactive calls.

How the values were obtained:
[1] = test system: Plasmodium falciparum Sir2 (PF13_0152, Sir2A); assay: Plasmodium falciparum Sir2A binding compounds – biochemical, small-molecule microarray, 635 nm fluorescence, primary screen (AID 1098); settings: fluorescence 635 nm, higher = more signal;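 note: score merges spot fluorescence intensity with its signal-to-noise ratio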
[2] = probe aDKK1 binding to arrayed compounds – biochemical, biotinylated probe, 635/667 nm fluorescence, primary screen (AID 1099); settings: small-molecule microarray, higher = more signal;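 note: score merges 667nm spot fluorescence with signal to noise across triplicate slides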
[3] = probe aCHRDL2 binding to arrayed compounds – biochemical, biotinylated probe, 635/667 nm fluorescence, primary screen (AID 1100); settings: small-molecule microarray, higher = more signal
[4] = change in splice reporter luminescence, either direction, cell-based, HEK293, spliceosome inhibition project, primary screen (AID 1101); settings: HEK293 splicing luciferase reporter, 24 h, higher = more signal, called active from +8 up or from −8 down;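 note: HEK293 cells carrying a splicing-competent luciferase reporter gene; test concentration not given here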
[5] = biological target: Fibroblast growth factor 10 (Homo sapiens) (UniProt O15520); assay: compounds binding fibroblast growth factor 10 – biochemical, small-molecule microarray, 635 nm fluorescence, primary screen (AID 1102); settings: FGF10 binding, fluorescence 635 nm, higher = more signal
[6] = test system: glycogen synthase kinase-3 (GSK3A per assay name; protocol says GSK3B); assay: compounds binding glycogen synthase kinase-3 – biochemical, small-molecule microarray, 635 nm fluorescence, GSK3A, primary screen (AID 1103); settings: fluorescence 635 nm, higher = more signal; note: the record names both GSK3A and GSK3B
[7] = biological target: Epidermal growth factor receptor (Homo sapiens) (UniProt P00533); assay: compounds binding epidermal growth factor receptor – biochemical, small-molecule microarray, 635 nm fluorescence, primary screen (AID 1104); settings: EGFR binding, higher = more signal;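 note: score merges 667 nm emission intensity with spot signal to noise over triplicate slides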
[8] = biological target: Follistatin-related protein 3 (Homo sapiens) (UniProt O95633); assay: compounds binding follistatin-related protein 3 – biochemical, small-molecule microarray, 635 nm fluorescence, primary screen (AID 1105); settings: FSTL3 binding, higher = more signal;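 note: score merges emission near 667 nm and signal to noise per printed spot across three slides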
[9] = biological target: Dickkopf-related protein 1 (Homo sapiens) (UniProt O94907); assay: small molecules binding DKK1 protein – biochemical, small-molecule microarray, 635 nm fluorescence scan, primary screen (AID 1106); settings: higher = more signal;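 note: score merges emission near 667 nm with signal to noise over three replicate slides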
[10] = test system: Inhibin beta A chain (activin A); assay: small molecules binding activin A – biochemical, small-molecule microarray, 635 nm fluorescence scan, primary screen (AID 1107); settings: INHBA, higher = more signal;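 note: mouse activin A protein probed at 4.33 µg/mL on printed slides; score merges bound-protein fluorescence near 667 nm with spot signal-to-noise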
[11] = test system: Human papillomavirus type 1a protein E7 (residues 44-93); assay: small molecules binding HPV E7 44-93 – biochemical, small-molecule microarray, residues 44-93, 635 nm fluorescence, primary screen (AID 1108); settings: fluorescence 635 nm, higher = more signal;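 note: E7 fragment applied at 1 µg/mL in TBST for 1 h at 4 C; score combines spot fluorescence with its signal to noise ratio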
[12] = hepatitis C replication reporter changes, two-sided – Huh7 cells, luciferase reporter, HCV replication inhibitor project, primary screen (AID 1109); settings: Huh7 HCV replicon luciferase reporter, 48 h; higher = more signal;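 note: huh7 hepatoma cells harbouring a luciferase neomycin HCV replicon reporter; luciferase luminescence as measure of HCV replicon replication; test concentration not given here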
[13] = biological target: Left-right determination factor 2 (Homo sapiens) (UniProt O00292); assay: small molecules binding LEFTY2 protein – biochemical, small-molecule microarray, 635 nm fluorescence scan, primary screen (AID 1110); settings: higher = more signal
[14] = biological target: Calmodulin-1 (Homo sapiens) (UniProt P0DP23); assay: small molecules binding calmodulin-1 with EGTA – biochemical, small-molecule microarray, Cy5-labelled CALM1, profiling panel (AID 1111); settings: Cy5-CALM1 binding fluorescence, higher = more signal;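 note: labelled calmodulin applied in Tris saline Tween buffer holding calcium plus EGTA and DTT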
[15] = biological target: Calmodulin-1 (Homo sapiens) (UniProt P0DP23); assay: small molecules binding Ca-loaded calmodulin-1 – biochemical, small-molecule microarray, Cy5-labelled CALM1, plus calcium, artefact control for SMM control-protein annotation, profiling panel (AID 1112); settings: Cy5-CALM1 binding fluorescence, higher = more signal;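 note: score merges spot fluorescence with signal to noise from triplicate slides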
[16] = probe aWnt5a binding to arrayed compounds – biochemical, biotinylated probe, 635/667 nm fluorescence, primary screen (AID 1113); settings: small-molecule microarray, higher = more signal;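 note: score merges 667 nm fluorescence intensity with signal-to-noise per printed feature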
[17] = probe aShh binding to arrayed compounds – biochemical, biotinylated probe, 635/667 nm fluorescence, primary screen (AID 1114); settings: small-molecule microarray, higher = more signal;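 note: probe is biotin-labelled aShh protein from a stem cell growth factor screen; measures binding of labelled protein to compounds printed on the slide; score merges feature fluorescence at 667 nm with signal-to-noise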
[18] = probe aNog binding to arrayed compounds – biochemical, biotinylated probe, 635/667 nm fluorescence, primary screen (AID 1115); settings: small-molecule microarray, higher = more signal;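 note: probe is biotinylated aNog protein used at 0.15 µg/mL for 1 h at 4 C; z-score combines 667 nm fluorescence of each spot with its signal to noise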
[19] = biological target: Torsin-1A-interacting protein 1 (Homo sapiens) (UniProt Q5JTV8); assay: compound microarray binding of lysate hLAP1 – cell lysate, small-molecule microarray, COS7 lysate, 635/667 nm fluorescence, primary screen (AID 1116); settings: 635 nm fluorescence, higher = more signal
[20] = biological target: Alpha-bungarotoxin (Bungarus multicinctus) (UniProt P60615); assay: compounds binding labelled alpha-BTX control protein – biochemical, small-molecule microarray, Alexa647 label, 635/667 nm fluorescence, artefact control for SMM control protein annotation, profiling panel (AID 1117); settings: alpha-BTX-A647 binding fluorescence, higher = more signal
Alpha-bungarotoxin (Bungarus multicinctus), sequence (P60615 whole entry, looked up): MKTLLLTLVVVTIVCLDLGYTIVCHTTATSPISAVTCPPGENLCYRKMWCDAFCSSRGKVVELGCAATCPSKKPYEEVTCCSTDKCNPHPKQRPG

Epidermal growth factor receptor (Homo sapiens), sequence (P00533 whole entry, looked up): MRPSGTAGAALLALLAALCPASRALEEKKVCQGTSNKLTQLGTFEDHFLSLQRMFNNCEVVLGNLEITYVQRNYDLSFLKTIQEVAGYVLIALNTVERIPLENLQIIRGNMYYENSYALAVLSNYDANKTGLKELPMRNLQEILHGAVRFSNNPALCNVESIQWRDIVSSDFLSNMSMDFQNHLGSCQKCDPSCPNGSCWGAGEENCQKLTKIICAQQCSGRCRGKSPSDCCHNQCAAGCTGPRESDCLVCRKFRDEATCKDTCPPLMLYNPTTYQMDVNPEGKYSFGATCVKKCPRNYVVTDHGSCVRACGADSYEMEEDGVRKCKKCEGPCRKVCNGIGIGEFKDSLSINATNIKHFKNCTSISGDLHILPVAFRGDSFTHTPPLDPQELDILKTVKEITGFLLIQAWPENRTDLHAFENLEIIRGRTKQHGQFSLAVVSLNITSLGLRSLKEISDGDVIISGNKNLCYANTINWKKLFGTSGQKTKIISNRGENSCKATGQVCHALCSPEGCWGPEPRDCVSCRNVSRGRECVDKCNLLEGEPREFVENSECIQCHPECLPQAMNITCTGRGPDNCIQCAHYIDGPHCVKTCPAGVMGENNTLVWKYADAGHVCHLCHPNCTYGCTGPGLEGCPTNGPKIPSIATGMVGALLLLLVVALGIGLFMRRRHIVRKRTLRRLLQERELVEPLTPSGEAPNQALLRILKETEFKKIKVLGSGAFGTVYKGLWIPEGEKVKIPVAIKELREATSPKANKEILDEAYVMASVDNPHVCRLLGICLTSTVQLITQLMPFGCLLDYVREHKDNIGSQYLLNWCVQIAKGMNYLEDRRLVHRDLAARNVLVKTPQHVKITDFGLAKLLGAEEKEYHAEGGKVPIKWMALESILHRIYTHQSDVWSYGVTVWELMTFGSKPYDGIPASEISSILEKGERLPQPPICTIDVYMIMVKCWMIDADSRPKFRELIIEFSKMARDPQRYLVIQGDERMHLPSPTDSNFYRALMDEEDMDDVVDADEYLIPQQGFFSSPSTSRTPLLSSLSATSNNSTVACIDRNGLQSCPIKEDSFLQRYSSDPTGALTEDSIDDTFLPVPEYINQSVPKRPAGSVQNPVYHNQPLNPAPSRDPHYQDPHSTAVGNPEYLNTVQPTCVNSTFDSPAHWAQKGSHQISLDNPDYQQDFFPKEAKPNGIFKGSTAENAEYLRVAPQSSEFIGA
Fibroblast growth factor 10 (Homo sapiens), sequence (O15520 whole entry, looked up): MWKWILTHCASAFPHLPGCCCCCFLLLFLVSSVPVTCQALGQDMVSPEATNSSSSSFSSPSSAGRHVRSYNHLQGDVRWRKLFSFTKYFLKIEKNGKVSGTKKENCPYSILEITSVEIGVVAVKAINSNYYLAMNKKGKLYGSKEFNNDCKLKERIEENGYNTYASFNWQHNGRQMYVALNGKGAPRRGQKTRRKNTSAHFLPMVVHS
Follistatin-related protein 3 (Homo sapiens), sequence (O95633 whole entry, looked up): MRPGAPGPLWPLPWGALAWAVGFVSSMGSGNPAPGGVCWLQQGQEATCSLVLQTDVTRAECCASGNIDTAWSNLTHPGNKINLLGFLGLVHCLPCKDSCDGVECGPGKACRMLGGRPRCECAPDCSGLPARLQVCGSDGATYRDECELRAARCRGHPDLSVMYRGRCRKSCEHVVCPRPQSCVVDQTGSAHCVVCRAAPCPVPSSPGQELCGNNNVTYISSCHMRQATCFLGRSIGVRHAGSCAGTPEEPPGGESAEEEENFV
Dickkopf-related protein 1 (Homo sapiens), sequence (O94907 whole entry, looked up): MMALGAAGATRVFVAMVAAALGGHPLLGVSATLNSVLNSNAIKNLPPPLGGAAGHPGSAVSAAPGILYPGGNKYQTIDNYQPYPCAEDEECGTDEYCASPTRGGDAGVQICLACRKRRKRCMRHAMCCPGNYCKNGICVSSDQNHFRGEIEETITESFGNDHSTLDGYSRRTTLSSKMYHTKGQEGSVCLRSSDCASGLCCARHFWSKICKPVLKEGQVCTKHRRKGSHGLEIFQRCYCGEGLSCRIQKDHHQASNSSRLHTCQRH
Torsin-1A-interacting protein 1 (Homo sapiens), sequence (Q5JTV8 whole entry, looked up): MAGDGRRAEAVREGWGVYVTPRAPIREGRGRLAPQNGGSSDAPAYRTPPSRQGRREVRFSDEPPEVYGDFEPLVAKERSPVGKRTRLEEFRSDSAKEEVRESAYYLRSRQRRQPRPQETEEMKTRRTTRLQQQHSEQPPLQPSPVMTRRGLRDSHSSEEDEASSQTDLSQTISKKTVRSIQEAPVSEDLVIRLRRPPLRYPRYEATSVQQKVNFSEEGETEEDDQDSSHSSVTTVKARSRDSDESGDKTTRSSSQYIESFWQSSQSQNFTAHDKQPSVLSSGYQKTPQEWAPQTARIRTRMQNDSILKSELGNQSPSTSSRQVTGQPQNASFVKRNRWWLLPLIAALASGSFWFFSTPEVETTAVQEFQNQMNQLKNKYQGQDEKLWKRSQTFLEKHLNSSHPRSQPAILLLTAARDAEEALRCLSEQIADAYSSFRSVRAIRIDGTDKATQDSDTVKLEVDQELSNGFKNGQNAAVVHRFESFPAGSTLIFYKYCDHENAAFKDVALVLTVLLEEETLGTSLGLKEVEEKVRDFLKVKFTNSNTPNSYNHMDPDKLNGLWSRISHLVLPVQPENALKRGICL
Left-right determination factor 2 (Homo sapiens), sequence (O00292 whole entry, looked up): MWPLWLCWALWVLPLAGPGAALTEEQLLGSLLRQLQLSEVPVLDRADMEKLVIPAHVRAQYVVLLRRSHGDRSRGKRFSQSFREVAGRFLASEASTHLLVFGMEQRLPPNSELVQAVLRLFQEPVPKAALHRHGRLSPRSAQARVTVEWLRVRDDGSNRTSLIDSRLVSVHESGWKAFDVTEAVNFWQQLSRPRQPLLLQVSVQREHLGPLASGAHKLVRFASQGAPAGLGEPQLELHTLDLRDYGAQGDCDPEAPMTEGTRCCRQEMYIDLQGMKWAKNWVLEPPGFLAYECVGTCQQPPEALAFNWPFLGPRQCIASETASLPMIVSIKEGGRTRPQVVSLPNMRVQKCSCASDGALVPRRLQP

Row | Structure (SMILES) | composite z-score [1] | composite z-score [2] | composite z-score [3] | z-score [4] | composite z-score [5] | composite z-score [6] | composite z-score [7] | composite z-score [8] | composite z-score [9] | composite z-score [10] | composite z-score [11] | z-score [12] | composite z-score [13] | composite z-score [14] | composite z-score [15] | composite z-score [16] | composite z-score [17] | composite z-score [18] | composite z-score [19] | composite z-score [20]
1 | COc1ccc(NN2C(C(O)c3cc(OC)c(OC)c(OC)c3)C=CC3C(=O)N(C4CCCCC4)C(=O)C32)cc1 (stereo not given) | 0.573 | 1.16 | 1.31 | -0.617 (inactive) | 0.672 | 1.04 | -0.187 | 0.563 | -0.61 | 0.973 | 1.22 | -1.92 | -0.346 | 1.58 | 0.509 | 0.114 | -0.226 | 0.273 | 0.479 | 1.96
2 | O=C(N1CCCCC1)[C@@]1(CCS(=O)(=O)c2ccccc2)N=C(c2ccc(OCCCO)cc2)O[C@H]1c1ccccc1 | 0.332 | 0.653 | 0.896 | -0.372 (inactive) | 1.27 | 0.811 | -0.162 | 0.598 | -0.42 | 0.356 | 1.48 | -3.07 | -0.197 | -0.215 | -0.688 | 0.212 | 0.427 | -0.133 | 1.77 | -0.0166
3 | [N-]=[N+]=NCc1ccccc1[C@H]1OC(c2ccc(OCCCO)cc2)=N[C@@]1(Cc1ccccc1N=[N+]=[N-])C(=O)NCc1ccccc1 | 1.01 | 1.09 | 1.1 | 0.672 (inactive) | 1.03 | 1.04 | -0.296 | 0.62 | -0.193 | 1.13 | 0.716 | -2.02 | -0.334 | 1.54 | 0.642 | 0.239 | 0.407 | 0.57 | 0.447 | 1.71
4 | Cc1ccc(S[C@]2(C(=O)O)CC(=O)N(Cc3cc(C(F)(F)F)cc(C(F)(F)F)c3)[C@@H]2c2ccc(CO)cc2I)cc1 | 1.3 | 0.483 | 1.16 | -1.48 (inactive) | -0.458 | -1.13 | -1.65 | -1.07 | -1.38 | 0.645 | -0.0997 | -1.39 | -2.05 | -0.279 | 0.74 | -0.0824 | 0.0767 | 0.181 | 0.598 | -0.206
5 | COC(=O)[C@@]1(Cc2ccccc2CN=[N+]=[N-])N=C(c2ccc(OCCCO)cc2)O[C@H]1c1ccccc1N=[N+]=[N-] | 1.31 | 0.244 | 0.973 | -0.298 (inactive) | 0.752 | -0.381 | -0.0185 | -0.0661 | -0.608 | 0.948 | 1.02 | -1.53 | -0.453 | 0.173 | -0.17 | -0.129 | -0.203 | 2.32 | 0.0753 | 0.45
6 | C=C(CCCC)C(=O)CC[C@@H](OC(=O)c1cccnc1)c1cccc(OCCO)c1 | 1.48 | -0.246 | 0.238 | 3.57 (inactive) | 0.72 | 0.13 | -0.237 | -0.242 | 0.265 | 1.2 | -0.0891 | -3.58 | 0.0009 | -0.708 | -1.47 | -0.0213 | -0.0977 | 0.314 | 0.469 | 1.76
